# Data reported in the supplement of paper PMC4840960.
# ± gives the standard deviation of the averaged measurements.
# Columns and labels:
# [1] = test system: E18 rat cortical neuron-glia co-culture; assay: fiber score / MBP score (myelination specific beyond OL differentiation) (ratio); higher = more myelination-specific MBP alignment; details: treatment time: 8 days (DIV5-DIV13)
# In short: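 Papain-dissociated primary E18 rat cortical co-cultures, plated at 20,000 cells/well on poly-d-lysine/laminin 96-well plates, were exposed to library compounds at 1 or 5 µM in myelination medium between DIV5 and DIV13. Following fixation in 4 % paraformaldehyde, cultures were stained for MBP, Olig2 and DAPI, and four 10X fields per well were analysed in duplicate wells. Values are the ratio of fiber score (continuous MBP fiber length per Olig2+ nucleus) to MBP score (thresholded MBP area × intensity per Olig2+ nucleus).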
# [2] = test system: E18 rat cortical neuron-glia co-culture; assay: myelination (MBP fiber length per Olig2+ nucleus), % of 1 µM DAPT response (DMSO = 0) (% of DAPT); higher = more myelination, active = 50 or more; details: treatment time: 8 days (DIV5-DIV13)
# In short: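 Myelination, expressed as continuous straight MBP fiber length per Olig2+ nucleus, was normalised to 0.1 % DMSO as 0 and a 1 µM positive control as 100. The cultures were primary E18 rat cortical co-cultures dissociated with papain and plated at 20,000 cells/well on poly-d-lysine/laminin-coated 96-well plates. They received library compounds at 1 or 5 µM in myelination medium between DIV5 and DIV13. Analysis covered four 10X fields per well in duplicate wells after 4 % paraformaldehyde fixation and immunostaining for MBP and Olig2 with DAPI.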
SMILES,fiber score / MBP score ([1]; 1 µM),fiber score / MBP score ([1]; 5 µM),myelination ([2]; 1 µM),myelination ([2]; 5 µM)
COc1cc(-c2ccc(=O)[nH]n2)ccc1OC(F)F [Zardaverine],0.581,0.397,-34.6 (inactive),-42.4 (inactive)
Nc1ccn([C@H]2CC[C@@H](CO)O2)c(=O)n1 [Zalcitabine],0.888,0.902,3.9 (inactive),-7.3 (inactive)
CCOC(=O)N1CCC(=C2c3ccc(Cl)cc3CCc3cccnc32)CC1 [Loratadine],0.832,0.575,-5.25 (inactive),-5.18 (inactive)
CC(C)(S)[C@@H](N)C(=O)O [Penicillamine],0.988,0.926,-2.14 (inactive),-5.65 (inactive)
CN1C2CCCC1CC(NC(=O)c1nn(C)c3ccccc13)C2 (stereo not drawn) [Granisetron],0.781,1.1,-10.7 (inactive),1.32 (inactive)
Cc1nnc(SCC2=C(C(=O)O)N3C(=O)[C@@H](NC(=O)Cn4cnnn4)[C@H]3SC2)s1 [Cefazolin],0.798,1.19,-6.67 (inactive),6.84 (inactive)
COc1ccc(CN2CCN(C(c3ccc(F)cc3)c3ccc(F)cc3)CC2)c(OC)c1OC [Lomerizine],1.05,0.643,14.1 (inactive),-23.5 (inactive)
Nc1nc2ccc(Cl)cc2c2nc(-c3ccco3)nn12,0.556,0.773,-37.8 (inactive),-3.25 (inactive)
Cc1nc(=O)c2cc(CN(C)c3ccc(C(=O)N[C@@H](CCC(=O)O)C(=O)O)s3)ccc2[nH]1 [Raltitrexed],1.33,1.67,177,591 (active)
COc1ccc(CCN(C)CCCC(C#N)(c2ccc(OC)c(OC)c2)C(C)C)cc1OC (stereo not drawn) [Verapamil],0.856,0.533,-27.2 (inactive),-53.6 (inactive)
O=S(=O)(O)CCS [Mesna],0.768,0.877,1.33 (inactive),-6.97 (inactive)
COc1c2occc2cc2ccc(=O)oc12 [Methoxsalen],0.488,0.29,-11.8 (inactive),-16.1 (inactive)
CC(C)(C)NC(=O)[C@@H]1CN(Cc2cccnc2)CCN1C[C@@H](O)C[C@@H](Cc1ccccc1)C(=O)N[C@H]1c2ccccc2C[C@H]1O [Indinavir],0.908,0.894,-20.5 (inactive),-24.1 (inactive)
"O=c1[nH]cnc2c1ncn2[C@H]1CC[C@@H](CO)O1 [2',3'-Dideoxyinosine]",1.07,0.869,-2.19 (inactive),-10.5 (inactive)
C[C@H](CCC(=O)O)[C@H]1CC[C@H]2[C@@H]3C(=O)C[C@@H]4CC(=O)CC[C@]4(C)[C@H]3CC(=O)[C@]12C [Dehydrocholic Acid],0.477,0.662,-18.3 (inactive),-14.2 (inactive)
NC(=O)c1cnccn1 [Pyrazinamide],0.64,0.862,-16.4 (inactive),-9.54 (inactive)
CC(C)Oc1ccc2c(=O)c(-c3ccccc3)coc2c1 [Ipriflavone],0.908,0.957,-8.04 (inactive),-7.62 (inactive)
CC(C)C[C@H](NC(=O)[C@@H](O)[C@H](N)Cc1ccccc1)C(=O)O [Ubenimex],0.92,1.09,-7.81 (inactive),1.09 (inactive)
O=c1cnn([C@@H]2O[C@H](CO)[C@@H](O)[C@H]2O)c(=O)[nH]1 [Azauridine],0.944,0.453,-6.45 (inactive),-26.1 (inactive)
O=C(O)c1cc(=O)c2c(OCC(O)COc3cccc4oc(C(=O)O)cc(=O)c34)cccc2o1 [Cromolyn Sodium],0.501,0.409,-7.17 (inactive),-12.9 (inactive)
C[C@H]1C[C@H]2[C@@H]3CCC4=CC(=O)C=C[C@]4(C)[C@@]3(Cl)[C@@H](O)C[C@]2(C)[C@@]1(O)C(=O)CO [Beclomethasone],0.828 ± 0.36,0.822 ± 0.021,-2.48 (inactive),-7.92 (inactive)
COC(=O)C1=C(C)NC(C)=C(C(=O)OC)C1c1ccccc1[N+](=O)[O-] [Nifedipine],0.768,0.919,-18.3 (inactive),10 (inactive)
CC(C)NCC(O)c1ccc(NS(C)(=O)=O)cc1 (stereo not drawn) [Sotalol],0.726,0.499,-33.5 (inactive),-60.5 (inactive)
CN(C)[C@@H]1C(O)=C(C(N)=O)C(=O)[C@@]2(O)C(O)=C3C(=O)c4c(O)cccc4[C@@](C)(O)[C@H]3[C@H](O)[C@@H]12 [Oxytetracycline],0.993,0.668,-5.3 (inactive),-10.5 (inactive)
Brc1c(NC2=NCCN2)ccc2nccnc12 [Brimonidine],0.915,0.784,-13.9 (inactive),-32 (inactive)
C[C@@H]1C[C@H]2[C@@H]3CCC4=CC(=O)C=C[C@]4(C)[C@@]3(F)[C@@H](O)C[C@]2(C)[C@H]1C(=O)CO [Desoximetasone],0.95,0.758,7.66 (inactive),-8.43 (inactive)

SMILES,fiber score / MBP score ([1]; 1 µM),fiber score / MBP score ([1]; 5 µM),myelination ([2]; 1 µM),myelination ([2]; 5 µM)
Clc1ccccc1CN1CCc2sccc2C1 [Ticlopidine],0.477,0.662,-18.3 (inactive),-14.2 (inactive)
CN1CCCC(n2nc(Cc3ccc(Cl)cc3)c3ccccc3c2=O)CC1 (stereo not drawn) [Azelastine],0.861,0.855,-2.34 (inactive),-2.84 (inactive)
NNC(=O)c1ccncc1 [Isoniazid],0.85,0.914,-1.03 (inactive),0.697 (inactive)
CCOC(=O)OC(C)OC1=C(C(=O)Nc2ccccn2)N(C)S(=O)(=O)c2ccccc21 (stereo not drawn) [Ampiroxicam],0.796,1.01,-15.1 (inactive),-4.42 (inactive)
O=C1CCC(N2C(=O)c3ccccc3C2=O)C(=O)N1 (stereo not drawn) [Thalidomide],1.07,1.14,1.07 (inactive),4.71 (inactive)
O=c1[nH]c(=O)n(C2CCCO2)cc1F (stereo not drawn) [Tegafur],0.967,0.729,-11.7 (inactive),34.5 (inactive)
Oc1ccc(/C=C/c2cc(O)cc(O)c2)cc1 [Resveratrol],0.549,0.685,-12 (inactive),-13.3 (inactive)
Cc1ccccc1C(OCCN(C)C)c1ccccc1 (stereo not drawn) [Orphenadrine],0.693 ± 0.21,0.896 ± 0.071,-7.59 (inactive),-2.71 (inactive)
COc1ccc(-c2cc(=O)c3c(OC)c(OC)c(OC)c(OC)c3o2)cc1OC [Nobiletin],1.28,1.16,-36.3 (inactive),-46.5 (inactive)
C[C@@H]1C[C@H]2[C@@H]3C[C@H](F)C4=CC(=O)C(Cl)=C[C@]4(C)[C@@]3(F)[C@@H](O)C[C@]2(C)[C@@]1(O)C(=O)CO [Halometasone hydrate],0.566,0.394,-20.7 (inactive),-30.1 (inactive)
CCCCC(=O)O[C@H]1CC[C@H]2[C@@H]3CCc4cc(O)ccc4[C@H]3CC[C@]12C [Estradiol valerate],1.07,1.04,1.8 (inactive),11.9 (inactive)
C=C[C@H]1CN2CC[C@H]1C[C@H]2[C@H](O)c1ccnc2ccc(OC)cc12 [Quinine],0.921,0.644,-1.48 (inactive),-11.3 (inactive)
COc1cc(C(=O)NC2CCCNC2)cc(OC)c1OC (stereo not drawn) [Troxipide],0.692,0.803,-15.3 (inactive),-5 (inactive)
CC1(C)S[C@@H]2[C@H](/N=C/N3CCCCCC3)C(=O)N2[C@H]1C(=O)O [Amdinocillin],0.728,0.866,-21.5 (inactive),-5.42 (inactive)
CCCc1nc(C(C)(C)O)c(C(=O)O)n1Cc1ccc(-c2ccccc2-c2nnn[nH]2)cc1 [Olmesartan],0.778,0.698,-32.2 (inactive),-45 (inactive)
Nc1nc2c(ncn2COCCO)c(=O)[nH]1 [Acyclovir],0.568,1.1,-11.9 (inactive),29.3 (inactive)
OC(CCN1CCCC1)(c1ccccc1)C1CCCCC1 (stereo not drawn) [Procyclidine],1.03,1.05,-4.99 (inactive),11.6 (inactive)
O=C(O)c1cccnc1 [Niacin],1.05,0.998,9.03 (inactive),7.38 (inactive)
CCCC1O[C@@H]2C[C@H]3[C@@H]4CCC5=CC(=O)C=C[C@]5(C)[C@H]4[C@@H](O)C[C@]3(C)[C@]2(C(=O)CO)O1 (stereo partly drawn) [Budesonide],0.86,0.762,3.65 (inactive),-18.8 (inactive)
CN(Cc1cnc2nc(N)nc(N)c2n1)c1ccc(C(=O)N[C@@H](CCC(=O)O)C(=O)O)cc1 [Methotrexate],1.06,1.53,-20.4 (inactive),195 (active)
COc1ccc2cc([C@H](C)C(=O)O)ccc2c1 [Naproxen],0.831,0.859,-5.15 (inactive),-4.96 (inactive)
Nc1ccc2cn[nH]c2c1 [6-Aminoindazole],0.529,0.815,-12.7 (inactive),-11.1 (inactive)
CCCCNc1cc(C(=O)O)cc(S(N)(=O)=O)c1Oc1ccccc1 [Bumetanide],0.846,0.859,-8.01 (inactive),-11.3 (inactive)
COc1ccc(Cl)cc1C(=O)NCCc1ccc(S(=O)(=O)NC(=O)NC2CCCCC2)cc1 [Glyburide],1.07,0.835,1.49 (inactive),-10.7 (inactive)
Cc1cc(NS(=O)(=O)c2ccc(N)cc2)no1 [Sulfamethoxazole],0.955,0.803,-3.29 (inactive),-5.03 (inactive)
CC(C(=O)O)c1cccc(C(=O)c2ccccc2)c1 (stereo not drawn) [Ketoprofen],0.813,0.972,-5.15 (inactive),-3.55 (inactive)
